Several values for one entry are separate records, joined by “and”; a condition that tells them apart may be missing. Identical values can stand only once. Activity calls are given as the source filed them. The calls were made as follows: active = hit-call score of the fitted dose curve at least 0.9, where 1 is the maximum; inactive = score below 0.9.
System: not listed separately
Test: ATG_AP_2_CIS: Attagene CIS-FACTORIAL HepG2 Assay for human Activator Protein 2 (AP-2) (AID 2282932)
Details: HepG2 AP-2 cis-reporter, Attagene transcription factor profiling; actives raise or lower the signal
In short: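 HepG2 cells transiently transfected with cis-element reporter units and exposed for 24 h. Reporter mRNA measured by RT-PCR, FAM labelling, HpaI digestion and capillary electrophoresis. Changes in either direction fitted relative to DMSO.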

Row | Structure (SMILES) | outcome | AC50
1 | C[C@]12CC[C@@H](O)C[C@@H]1CC[C@@H]1[C@@H]2CC[C@]2(C)C(=O)CC[C@@H]12 | inactive | 
2 | CNC(=O)CSP(=O)(OC)OC | inactive | 
3 | O=c1nc(O)n(Cl)c(=O)n1Cl | inactive | 
4 | CC(C)CC(C)(c1ccc(O)cc1)c1ccc(O)cc1 | inactive | 
5 | CN(C)[C@@H]1C(=O)C(C(N)=O)=C(O)[C@@]2(O)C(=O)C3=C(O)c4c(O)ccc(Cl)c4[C@@](C)(O)[C@H]3C[C@@H]12 | inactive | 
6 | N#Cc1ccc(Cl)cc1 | inactive | 
7 | N#CCC#N | inactive | 
8 | CC(C)[C@H](C(=O)OC(C#N)c1cccc(Oc2ccccc2)c1)c1ccc(OC(F)F)cc1 (stereo not given in full) | inactive | 
9 | c1ccc2c(c1)Oc1ccccc1O2 | inactive | 
10 | BrCCCCBr | inactive | 
11 | CCOP(=S)(OCC)SCSc1cc(Cl)ccc1Cl | inactive | 
12 | COC(F)(C(F)(F)C(F)(F)F)C(F)(C(F)(F)F)C(F)(F)F (stereo not given) | inactive | 
13 | BrCc1ccc(Br)cc1 | inactive | 
14 | CN(N=O)c1ccc([N+](=O)[O-])cc1 | inactive | 
15 | Fc1cccc(Cl)c1CCl | inactive | 
16 | O=S1(=O)OC(c2cc(Br)c(O)c(Br)c2)(c2cc(Br)c(O)c(Br)c2)c2ccccc21 | inactive | 
17 | Brc1ccc(Br)cc1 | inactive | 
18 | C[N+](C)(C)Cc1ccccc1 | inactive | 
19 | CCOP(=S)(OCC)OP(=S)(OCC)OCC | inactive | 
20 | O=C(N[C@H]1CN2CCC1CC2)c1ccc2c(c1)OCCO2 | inactive | 

Row | Structure (SMILES) | outcome | AC50
21 | CC1(C)COP(Oc2ccccc2)OC1 | inactive | 
22 | O=[N+]([O-])c1ccc(Nc2ccccc2)cc1 | inactive | 
23 | O=S(=O)(F)C(F)(F)C(F)(F)C(F)(F)C(F)(F)F | inactive | 
24 | Nc1ncn[nH]1 | inactive | 
25 | CCC[CH2][Sn]([CH2]CCC)([CH2]CCC)[CH2]CCC |  | 19.1 µM (active)
26 | CCOP(=S)(OCC)O/N=C(\C#N)c1ccccc1 | inactive | 
27 | Clc1cc(C(Cl)(Cl)Cl)cnc1Cl | inactive | 
28 | COC(=O)Nc1cccc(OC(=O)Nc2cccc(C)c2)c1 | inactive | 
29 | Brc1ccc(Oc2c(Br)cc(Br)cc2Br)c(Br)c1 | inactive | 
30 | CCOP(=O)(OCC)SCCSCC | inactive | 
31 | N#CS | inactive | 
32 | Cc1cc(-c2cc(C)c(N)c(C)c2)cc(C)c1N | inactive | 
33 | O=c1oc2ccccc2c(O)c1C(CC(O)c1ccc(-c2ccc(Br)cc2)cc1)c1ccccc1 (stereo not given) |  | 54.8 µM (active) and 48.2 µM (active)
34 | Cc1ccc2nc3sc(=O)sc3nc2c1 |  | 9.68 µM (active)
35 | CC[N+](CC)(CC)CC | inactive | 
36 | CC(C)(c1ccccc1)c1cc(-n2nc3ccccc3n2)c(O)c(C(C)(C)c2ccccc2)c1 | inactive | 
37 | Cc1cc(C(F)(C(F)(F)F)C(F)(F)F)ccc1NC(=O)c1cccc(I)c1C(=O)NC(C)(C)CS(C)(=O)=O | inactive | 
38 | N#CCCC(Br)(C#N)CBr (stereo not given) |  | 49.9 µM (active)
39 | COc1ccc(N)cc1 | inactive | 

System: not listed separately
Test: ATG_BRE_CIS: Attagene CIS-FACTORIAL HepG2 Assay for human Bone Morphogenetic Protein (BMP) Response Element (BRE) (AID 2282933)
Details: HepG2 BMP response element reporter, Attagene transcription factor profiling; actives raise or lower the signal
In short: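 Transient MRTU transfection of human HepG2 liver cells; 24 h compound treatment; total RNA isolated, reverse-transcribed, PCR-amplified, 6-FAM labelled, HpaI-cut, capillary electrophoresis. DMSO = negative control/baseline, bidirectional fit.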

Row | Structure (SMILES) | outcome | AC50
40 | CNC(=O)CSP(=O)(OC)OC | inactive | 
41 | O=c1nc(O)n(Cl)c(=O)n1Cl | inactive | 
42 | CC(C)CC(C)(c1ccc(O)cc1)c1ccc(O)cc1 | inactive | 
43 | CN(C)[C@@H]1C(=O)C(C(N)=O)=C(O)[C@@]2(O)C(=O)C3=C(O)c4c(O)ccc(Cl)c4[C@@](C)(O)[C@H]3C[C@@H]12 |  | 30.3 µM (active)
44 | N#Cc1ccc(Cl)cc1 | inactive | 
45 | N#CCC#N | inactive | 
46 | c1ccc2c(c1)Oc1ccccc1O2 | inactive | 
47 | CCOP(=S)(OCC)SCSc1cc(Cl)ccc1Cl | inactive | 
48 | BrCc1ccc(Br)cc1 | inactive | 
49 | CN(N=O)c1ccc([N+](=O)[O-])cc1 | inactive | 
50 | Fc1cccc(Cl)c1CCl | inactive | 
51 | Brc1ccc(Br)cc1 | inactive | 
52 | C[N+](C)(C)Cc1ccccc1 | inactive | 
53 | CCOP(=S)(OCC)OP(=S)(OCC)OCC | inactive | 
54 | CC1(C)COP(Oc2ccccc2)OC1 | inactive | 
55 | O=[N+]([O-])c1ccc(Nc2ccccc2)cc1 |  | 163 µM (active)
56 | O=S(=O)(F)C(F)(F)C(F)(F)C(F)(F)C(F)(F)F | inactive | 
57 | Nc1ncn[nH]1 | inactive | 
58 | CCC[CH2][Sn]([CH2]CCC)([CH2]CCC)[CH2]CCC |  | 5.89 µM (active)
59 | CCOP(=S)(OCC)O/N=C(\C#N)c1ccccc1 |  | 31.6 µM (active)
60 | Clc1cc(C(Cl)(Cl)Cl)cnc1Cl | inactive | 
61 | N#CS | inactive | 
62 | Cc1cc(-c2cc(C)c(N)c(C)c2)cc(C)c1N | inactive | 
63 | O=c1oc2ccccc2c(O)c1C(CC(O)c1ccc(-c2ccc(Br)cc2)cc1)c1ccccc1 (stereo not given) | inactive | 
64 | CC[N+](CC)(CC)CC | inactive | 
65 | CC(C)(c1ccccc1)c1cc(-n2nc3ccccc3n2)c(O)c(C(C)(C)c2ccccc2)c1 | inactive | 
66 | COc1ccc(N)cc1 | inactive | 

Molecular target: Retinoic acid receptor alpha (Homo sapiens) (UniProt P10276)
Sequence (P10276 whole entry, looked up): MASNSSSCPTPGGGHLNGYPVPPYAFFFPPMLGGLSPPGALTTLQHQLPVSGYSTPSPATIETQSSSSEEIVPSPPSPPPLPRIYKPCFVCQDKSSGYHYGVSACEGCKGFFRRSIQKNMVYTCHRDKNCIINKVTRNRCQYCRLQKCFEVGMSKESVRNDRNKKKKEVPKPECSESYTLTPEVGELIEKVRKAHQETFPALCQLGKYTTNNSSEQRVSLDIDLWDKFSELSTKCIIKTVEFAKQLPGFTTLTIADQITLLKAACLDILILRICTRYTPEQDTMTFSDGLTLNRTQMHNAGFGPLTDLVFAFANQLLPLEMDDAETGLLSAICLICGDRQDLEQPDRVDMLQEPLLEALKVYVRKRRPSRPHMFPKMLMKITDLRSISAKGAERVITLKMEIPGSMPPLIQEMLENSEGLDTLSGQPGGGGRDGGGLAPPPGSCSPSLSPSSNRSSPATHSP
Test: ATG_DR5_RAR_CIS: Attagene CIS-FACTORIAL HepG2 Assay for human Retinoic Acid Receptor Alpha (RARE), DR5 submotif (AID 2282934);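 as to AC50: reporter responds to endogenous RAR alpha beta and gamma in HepG2 not RARA alone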
Details: HepG2 Attagene cis-factorial RARE DR5 reporter, mRNA; actives raise or lower the signal
In short: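 After 24 h of chemical exposure, transiently transfected HepG2 cells were lysed for total RNA; the DR5-regulated reporter transcript was quantified via RT-PCR and capillary electrophoresis, with activity fitted bidirectionally against DMSO.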

Row | Structure (SMILES) | outcome | AC50
67 | C[C@]12CC[C@@H](O)C[C@@H]1CC[C@@H]1[C@@H]2CC[C@]2(C)C(=O)CC[C@@H]12 | inactive | 
68 | CNC(=O)CSP(=O)(OC)OC | inactive | 
69 | CC(C)CC(C)(c1ccc(O)cc1)c1ccc(O)cc1 | inactive | 
70 | CN(C)[C@@H]1C(=O)C(C(N)=O)=C(O)[C@@]2(O)C(=O)C3=C(O)c4c(O)ccc(Cl)c4[C@@](C)(O)[C@H]3C[C@@H]12 | inactive | 
71 | N#Cc1ccc(Cl)cc1 | inactive | 
72 | N#CCC#N |  | 63.4 µM (active)
73 | CC(C)[C@H](C(=O)OC(C#N)c1cccc(Oc2ccccc2)c1)c1ccc(OC(F)F)cc1 (stereo not given in full) | inactive | 
74 | c1ccc2c(c1)Oc1ccccc1O2 | inactive | 
75 | BrCCCCBr | inactive | 
76 | CCOP(=S)(OCC)SCSc1cc(Cl)ccc1Cl | inactive | 
77 | COC(F)(C(F)(F)C(F)(F)F)C(F)(C(F)(F)F)C(F)(F)F (stereo not given) | inactive | 
78 | BrCc1ccc(Br)cc1 | inactive | 
79 | CN(N=O)c1ccc([N+](=O)[O-])cc1 | inactive | 
80 | Fc1cccc(Cl)c1CCl | inactive | 
81 | O=S1(=O)OC(c2cc(Br)c(O)c(Br)c2)(c2cc(Br)c(O)c(Br)c2)c2ccccc21 | inactive | 
82 | Brc1ccc(Br)cc1 | inactive | 
83 | CCOP(=S)(OCC)OP(=S)(OCC)OCC | inactive | 

Row | Structure (SMILES) | outcome | AC50
84 | O=C(N[C@H]1CN2CCC1CC2)c1ccc2c(c1)OCCO2 | inactive | 
85 | CC1(C)COP(Oc2ccccc2)OC1 | inactive | 
86 | O=[N+]([O-])c1ccc(Nc2ccccc2)cc1 | inactive | 
87 | O=S(=O)(F)C(F)(F)C(F)(F)C(F)(F)C(F)(F)F | inactive | 
88 | Nc1ncn[nH]1 | inactive | 
89 | CCC[CH2][Sn]([CH2]CCC)([CH2]CCC)[CH2]CCC |  | 0.283 µM (active)
90 | CCOP(=S)(OCC)O/N=C(\C#N)c1ccccc1 | inactive | 
91 | Clc1cc(C(Cl)(Cl)Cl)cnc1Cl | inactive | 
92 | COC(=O)Nc1cccc(OC(=O)Nc2cccc(C)c2)c1 | inactive | 
93 | Brc1ccc(Oc2c(Br)cc(Br)cc2Br)c(Br)c1 | inactive | 
94 | CCOP(=O)(OCC)SCCSCC | inactive | 
95 | Cc1cc(-c2cc(C)c(N)c(C)c2)cc(C)c1N | inactive | 
96 | Cc1ccc2nc3sc(=O)sc3nc2c1 |  | 6.63 µM (active)
97 | CC[N+](CC)(CC)CC | inactive | 
98 | CC(C)(c1ccccc1)c1cc(-n2nc3ccccc3n2)c(O)c(C(C)(C)c2ccccc2)c1 | inactive | 
99 | Cc1cc(C(F)(C(F)(F)F)C(F)(F)F)ccc1NC(=O)c1cccc(I)c1C(=O)NC(C)(C)CS(C)(=O)=O | inactive | 
100 | N#CCCC(Br)(C#N)CBr (stereo not given) |  | 55.3 µM (active)

Reference: PubChem BioAssay (EPA / NIEHS)
